The sample as a whole holds a higher share of hits than the screen did.
Pf Dd2 inh: inhibitors of Plasmodium falciparum Dd2 growth. Potency, µM (highest dose often 28.9 µM), for the others: at the top dose activity, negative = inhibition, actives largely listed as inhibitors. P. falciparum Dd2 growth, SYBR Green, 72 h. 120,000 tested, 4.3% active. AID 1347417; active = well fitted inhibition curve with a large enough effect;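 note: plate controls were DMSO vehicle for no effect and reference drug for full effect; nearly all actives have a fitted effect of over 65% in size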
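Readout: SYBR Green fluorescence, 485 nm excitation, 535 nm emission, after ~16 h lysis at 37C. Before that, Dd2-infected red cells (2.5% hematocrit) grew 72 h with compound, 29 uM top final concentration.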
Active calls of the source: *; i = inactive; ! = not active in a repeat; [ ] = another dose, or the depositor's remark. Potency is the fitted concentration of half-maximal effect.

SMILES | Pf Dd2 inh
COc1cncc(Nc2cnc3ccc(-c4ccc(OC)nc4)nn23)c1 | i
Fc1cccc(CN2CCC(Cc3nc(-c4ccncc4)n[nH]3)C2)c1 (centres undefined) | i
CS(=O)(=O)N1CCC(CC(=O)NCc2ccccc2)C1 (centres undefined) | -14%
COc1cc(C2c3c(-c4cc(C)ccc4O)n[nH]c3C(=O)N2Cc2ccco2)cc(OC)c1OC (centres undefined) | i
CCOc1ccccc1CN1CCc2n[nH]c(=O)n2CC1 | i
Cc1ccccc1-c1cnc2[nH]cc(CC(=O)NCc3cccnc3)c2c1 | -15%[44.1 µM]
COc1cccc(CCc2ccccc2C(=O)N2CC[C@](C)(O)[C@H](C)C2)c1 | -12%
CCc1ccc(S(=O)(=O)c2nnn3c2nc(Nc2ccc(F)cc2)c2cc(Cl)ccc23)cc1 | 1.3µM*
CCN(C(=O)C(NS(=O)(=O)c1cccc2nsnc12)c1ccccc1)c1ccccc1 (centres undefined) | -1%
CC(=O)c1cc(CC(=O)N2CCC3(CCCN(C(C)C)C3=O)C2)cs1 (centres undefined) | -4%
O=C(NC[C@H]1Cn2cc(-c3ccc4c(c3)OCCCO4)nc2CO1)c1ccc2c(c1)OCO2 | i
C[C@]1(O)CCN(C(=O)Cc2nc(-c3ccncc3)n[nH]2)C[C@@H]1O | 2%
O=C(CN1CCCCCC1)N1C[C@@H](CO)[C@H](c2ccncc2)C1 | 29%
CCOCCc1nnc(NC(=O)C(=O)c2cc(C)n(-c3ccc(C)cc3C)c2C)s1 | 84%
CC(C)C(=O)Nc1ccc2nc(SCC(=O)N3CCOCC3)sc2c1 | 5%
O=C1c2c(-c3nc(-c4ccsc4)no3)nnn2CCN1Cc1cc(F)cc(F)c1 | i
COc1cccc(Cn2c(C)c(CNC3CCCCC3)c(C(=O)O)c2C)c1 | 13%
Cc1cccc(CCNC(=O)c2cc3c(=O)[nH]c4ccc(C)cc4c3s2)c1 | -17%
OCCOCCn1cnc(-c2ccccc2)c1COCc1ccccc1 | -1%
CN1CCc2nc3sc(C(=O)Nc4ccccc4C(F)(F)F)c(N)c3cc2C1 | 8.9µM*
CCn1nc(C)cc1C(=O)NCc1cccnc1Oc1ccccc1C | -14%
O=C(Nc1ccc(Cl)cc1)N1CCn2c(nnc2-c2ccccc2)C1 | -22%
CN(Cc1noc(C2CCCC2)n1)C(=O)Cn1ncc2ccccc2c1=O | -16%
CC(=O)Nc1cccc(-c2cc(C(=O)NCc3c(C)cc(C)[nH]c3=O)c3c(c2)N(C(C)C)CCO3)c1 | 1.8µM*
COC(=O)CCC(=O)N1CCCC(CCc2c(F)cccc2F)C1 (centres undefined) | -8%
SMILES | Pf Dd2 inh
CCCSC1=NC2(CCN(C(=O)NC3CCCCC3)CC2)N=C1c1ccc(Cl)cc1 | 7%
Cc1ccc([S+](=O)([O-])N2CCC(c3nn(-c4ccc(F)cc4)c(=O)[nH]3)CC2)cc1 | 8.9µM*
CC(=O)Nc1ccc(C)cc1S(=O)(=O)NCCn1c(C)cnc1C1CCC1 | -11%
Cc1ccc(NC(=O)CSc2cn(CC(=O)N3CCCCCC3)c3ccccc23)cc1 | -2%
COC1CCN(C(=O)c2cnc3c(c2)N(C(=O)CCc2ccccc2)CCC3)CC1 | -23%[44.1 µM]
Cc1ccc(-c2nc(C(=O)NCc3ccc4c(c3)OCO4)no2)cc1 | i
CCCNC(=O)Cc1csc2nc(C)c(-c3cc(C)n(-c4ccc(C)cc4)n3)c(=O)n12 | i
COc1cccc(C(=O)N2CCn3c(nnc3C3CC3)C2)c1 | 7%[44.1 µM]
Cc1c(C(=O)N2CCCCCC2)c(S(=O)(=O)N(Cc2ccccc2)C(C)(C)C)c(C)n1C | 13µM*
Cc1noc(C2CCCCCN2C(=O)c2ccccc2)n1 (centres undefined) | 7%
O=C(NC1CC1)c1ccc2nnc(C3CC3)n2c1 | 5%[44.1 µM]
O=C1C(N2CCN(S(=O)(=O)Cc3cccc(Cl)c3)CC2)CCN1Cc1cccnc1 (centres undefined) | 6%
CN(CC1CCN(CCc2cccc(F)c2)CC1)C(=O)COc1cccnc1 | -25%
COc1cncc(Nc2cnc3ccc(N(C)Cc4ccc(F)cc4)nn23)c1 | i
CCOc1ccc(C(=O)c2cn(Cc3ccc(Cl)cc3)c3cc(OC)c(OC)cc3c2=O)cc1 | 7.9µM*
O=C(/C=C/c1ccccc1)Nc1nc2n(n1)C(c1ccc(F)cc1)C=C(c1ccccc1)N2 (centres undefined) | 10µM*
Cc1nnc(N2CCC(C(=O)N3CCCCC3)CC2)c2nn(-c3ccc(Cl)cc3)c(C)c12 | 10µM*
COCCNc1ncc(-c2cccc(N[S+](C)(=O)[O-])c2)c2c1OCC2 | 10%[44.1 µM]
COc1ccccc1N1CCN(Cc2cc(COC(C)C)c3cccnc3c2O)CC1 | 1.6µM*
O=C(Cc1ccccc1F)NCCc1noc(C2CC2)n1 | i
COc1ccc(S(=O)(=O)N2CCc3nc4cc[nH]n4c(=O)c3C2)cc1Cl | 33%[5.79 µM]
COc1cccc(CNC(=O)COc2ccc(NC(=O)C3CC3)cn2)c1 | 52%
Cc1ccc(C)c(S(=O)(=O)c2nnn3c2nc(N2CCCCC2)c2ccccc23)c1 | 13µM*
O=C(c1ccc(C(F)(F)F)cc1)N1CC(Oc2ccc(F)cc2F)C1 | 3%
COc1cc(CN2C[C@@H](CO)[C@H](NC(=O)c3cccnc3)C2)ccc1F | -9%
SMILES | Pf Dd2 inh
COCC(=O)N1CCC(Oc2ccccc2C(=O)NCCc2ncccc2C)CC1 | -4%
CC(C)NC(=O)N1CCCC1c1noc(CCC(=O)NC2CC2)n1 (centres undefined) | -6%
O=C(CC1CCCN(c2cn[nH]c(=O)c2)C1)NCc1cccs1 (centres undefined) | 50%
c1cncc(-c2cc(-c3ccc4cn[nH]c4c3)cn3cncc23)c1 | -10%[44.1 µM]
O=C(NCC1CN(C(=O)Cc2cccc(Cl)c2)CC12CN(c1ccccc1)C2)C1CC1 (centres undefined) | 8.9µM*
COc1ccc(C(=O)N2CCC3(CC2)CC(OCC2CC2)CCO3)cn1 (centres undefined) | 6%
CN1C[C@H](NC2CCC2)CCC[C@@H](C(=O)NC2CCOCC2)CC1=O | -3%[44.1 µM]
COc1ccccc1CNc1nc2ccccc2c2nc(-c3cccc(C)c3)nn12 | i
COc1ccc(-c2cn3c(n2)CO[C@@H](CNC2CCCCC2)C3)cc1 | i
COc1ccc(CN2Cc3[nH]cnc3C[C@H]2c2nc(-c3ccccn3)no2)cc1 | -3%[44.1 µM]
COc1ccc(CC(=O)N2CCc3nc(-c4ccc(Cl)cc4)nc(-c4ccccc4)c3C2)cc1 | i
O=C(Cc1ccccc1)NCC1CN(C(=O)C2CCOCC2)CC12CN(c1ccccc1)C2 (centres undefined) | -21%
CCCn1c(C)cnc1CC1CCCN(S(=O)(=O)CCC)C1 (centres undefined) | -11%
O=C(c1cscn1)N1CCCC2(COc3ccccc3[S+](=O)([O-])N2)C1 (centres undefined) | i
C#CCNC(=O)[C@@H]1Cc2cn(Cc3nccn3C)c3cccc(c23)[C@H](CC(C)C)N1 | 10µM*
O=C(c1cccc(Cl)c1)N1CCn2c(nn(-c3ccc(F)cc3)c2=O)C1 | -2%
NC1CC(c2nnc(COc3ccc4c(c3)CCNCC4)n2C2CC2)C1 (centres undefined) | 10µM*!
CC(=O)N1CCNc2cc(NCc3ccc(F)cc3)ncc2C1 | -10%[44.1 µM]
COc1ccc(-c2noc([C@@H]3CCCN3C(=O)c3ccncc3)n2)cc1OC | 80%
CN1C(=O)C2(CCN(C(=O)c3cc4c(s3)CCCC4)CC2)c2ccccc21 | -6%
CCn1nc(C)c(-c2cc(C(=O)N3CCC(CCOc4ccccc4)C3)no2)c1C (centres undefined) | i
CC(NC(=O)Cc1cccn1-c1cccc(Cl)c1)c1ccccn1 (centres undefined) | i
CCc1nc2c(c(-c3ccc(OC)cc3)n1)CCN(C(=O)c1ccccc1)CC2 | -22%

Screening data deposited in PubChem BioAssay by National Center for Advancing Translational Sciences (NCATS).
